According to PubChem BioAssay (NCATS):
Records with an inconclusive call do not appear. The source made the active and inactive calls. The call rests on the fitted dose curve; in most records, active means well fitted curve in the direction sought with a large enough effect; inconclusive means small, poorly fitted or top-dose-only effect, or another doubt; inactive means no such curve, though single readings can be large; an effect the other way counts as inactive or inconclusive. Where a SMILES comes first, the peptide text is derived from it. [ ]: non-standard residue; d: D form.

Assays:
NIH3T3 = assay: qHTS assay to identify novel small-molecules to repurpose for Merkel cell carcinoma treatment (AID 1296009); conditions: MCC and control cell lines, CellTiter-Glo viability, 72 h; at 44.8 µM (top of the series) unless noted; further: nearly all actives have a fitted effect of over 60% in size
How it was run: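 Cells exposed to NPC (8-point) and MIPE (11-point) compound dilutions for 72 hr at 37 degree celsius; viability read by CellTiter-Glo luminescence, normalized to no-cell and DMSO in-plate controls.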

C33A = assay: Primary qHTS to identify gynecologic anti-cancer compounds using libraries of approved drugs and bioactive compounds (AID 1345084); conditions: Gynecologic cancer cell panel viability, ATPlite luminescence, 48 h; series mostly up to 57.5 µM; further: on the % scale 0 is the no-effect control and ±100 the full control effect; nearly all actives have a fitted effect of over 55% in size
How it was run: (§1)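 Cytotoxicity screen measuring ATP content by luciferase luminescence. Each compound is applied at five concentrations for 48 h at 37 C with 5% CO2.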

CAOV3 = assay: as above; conditions: Gynecologic cancer cell panel viability, ATPlite luminescence, 48 h; series mostly up to 57.5 µM
How it was run: as §1

CASKI = assay: as above; conditions: Gynecologic cancer cell panel viability, ATPlite luminescence, 48 h; series mostly up to 57.5 µM
How it was run: as §1

Es-2 = assay: as above; conditions: Gynecologic cancer cell panel viability, ATPlite luminescence, 48 h; series mostly up to 57.5 µM
How it was run: as §1

HeLa = assay: as above; conditions: Gynecologic cancer cell panel viability, ATPlite luminescence, 48 h; series mostly up to 57.5 µM
How it was run: as §1

Hek293T = assay: as above; conditions: Gynecologic cancer cell panel viability, ATPlite luminescence, 48 h, control line for the selectivity index; series mostly up to 57.5 µM
How it was run: as §1

JEG-3 = assay: as above; conditions: Gynecologic cancer cell panel viability, ATPlite luminescence, 48 h; series mostly up to 57.5 µM
How it was run: as §1

OV90 = assay: as above; conditions: Gynecologic cancer cell panel viability, ATPlite luminescence, 48 h; series mostly up to 57.5 µM
How it was run: as §1

PA-1 = assay: as above; conditions: Gynecologic cancer cell panel viability, ATPlite luminescence, 48 h; series mostly up to 57.5 µM
How it was run: as §1

SKOV3 = assay: as above; conditions: Gynecologic cancer cell panel viability, ATPlite luminescence, 48 h; series mostly up to 57.5 µM
How it was run: as §1

Tov-21-G = assay: as above; conditions: Gynecologic cancer cell panel viability, ATPlite luminescence, 48 h; series mostly up to 57.5 µM
How it was run: as §1

Tov112D = assay: as above; conditions: Gynecologic cancer cell panel viability, ATPlite luminescence, 48 h; series mostly up to 57.5 µM
How it was run: as §1

C/C=C1\[C@H](O[C@@H]2O[C@H](CO)[C@@H](O)[C@H](O)[C@H]2O)OC=C(C(=O)OC)[C@H]1CC(=O)OC
inactive: outcome (NIH3T3) inactive [at 17.4 µM] | Potency (C33A) | Potency (CAOV3) | Potency (CASKI) | Potency (Es-2) | Potency (HeLa) | Potency (Hek293T) | Potency (JEG-3) | Potency (OV90) | Potency (PA-1) | Potency (SKOV3) | Potency (Tov-21-G) | Potency (Tov112D)

CC1(C(=O)O)CCCC2(C)C1CCC13CC(CCC21)C1(CO)OC31 (centres undefined)
inactive: outcome (NIH3T3) | Potency (C33A) | Potency (CAOV3) | Potency (CASKI) | Potency (Es-2) | Potency (HeLa) | Potency (Hek293T) | Potency (JEG-3) | Potency (OV90) | Potency (PA-1) | Potency (SKOV3) | Potency (Tov-21-G) | Potency (Tov112D)

CCC(=O)N[C@@H]1Cc2ccccc2[C@H](c2ccccc2)C1
inactive: outcome (NIH3T3) | Potency (C33A) | Potency (CAOV3) | Potency (CASKI) | Potency (Es-2) | Potency (HeLa) | Potency (Hek293T) | Potency (JEG-3) | Potency (OV90) | Potency (PA-1) | Potency (SKOV3) | Potency (Tov-21-G) | Potency (Tov112D)

CC1=CCC2C(C)(CO)CCCC2(C)C1CC12OC1C(O)C(CO)=CC2O (centres undefined)
inactive: outcome (NIH3T3) | Potency (C33A) | Potency (CAOV3) | Potency (CASKI) | Potency (Es-2) | Potency (HeLa) | Potency (Hek293T) | Potency (JEG-3) | Potency (OV90) | Potency (PA-1) | Potency (SKOV3) | Potency (Tov-21-G) | Potency (Tov112D)

CC(=O)NC(CCC(=O)O)C(=O)NCCc1ccc(O)cc1 (centres undefined)
inactive: outcome (NIH3T3) | Potency (C33A) | Potency (CAOV3) | Potency (CASKI) | Potency (Es-2) | Potency (HeLa) | Potency (Hek293T) | Potency (JEG-3) | Potency (OV90) | Potency (PA-1) | Potency (SKOV3) | Potency (Tov-21-G) | Potency (Tov112D)

CCNC(=O)CCC/C=C\C[C@@H]1[C@@H](/C=C/C(O)CCc2ccccc2)[C@@H](O)C[C@@H]1O (some centres undefined)
inactive: outcome (NIH3T3) | Potency (C33A) | Potency (CAOV3) | Potency (CASKI) | Potency (Es-2) | Potency (HeLa) | Potency (Hek293T) | Potency (JEG-3) | Potency (OV90) | Potency (PA-1) | Potency (SKOV3) | Potency (Tov-21-G) | Potency (Tov112D)

C[C@H]1C[C@H]2[C@@H]3CCC4=CC(=O)C=C[C@]4(C)[C@@]3(F)[C@@H](O)C[C@]2(C)[C@@]1(O)C(=O)COP(=O)(O)O
inactive: outcome (NIH3T3) | Potency (C33A) | Potency (CAOV3) | Potency (CASKI) | Potency (Es-2) | Potency (HeLa) | Potency (Hek293T) | Potency (JEG-3) | Potency (OV90) | Potency (PA-1) | Potency (SKOV3) | Potency (Tov-21-G) | Potency (Tov112D)

CC(C)=CCc1ccc(Oc2c(O)cc(C)cc2CO)c(C(=O)O)c1O
inactive: outcome (NIH3T3) | Potency (C33A) | Potency (CAOV3) | Potency (CASKI) | Potency (Es-2) | Potency (HeLa) | Potency (Hek293T) | Potency (JEG-3) | Potency (OV90) | Potency (PA-1) | Potency (SKOV3) | Potency (Tov-21-G) | Potency (Tov112D)

CNC(=O)c1ccc2cc([C@@]3(O)CCn4cncc43)ccc2c1
inactive: outcome (NIH3T3) | Potency (C33A) | Potency (CAOV3) | Potency (CASKI) | Potency (Es-2) | Potency (HeLa) | Potency (Hek293T) | Potency (JEG-3) | Potency (OV90) | Potency (PA-1) | Potency (SKOV3) | Potency (Tov-21-G) | Potency (Tov112D)

CC1OC(OC2C(O)C(C(=O)O)OC(OC3CCC4(C)C(CCC5(C)C4C=CC4=C6CC(C)(C)CC(O)C6(C)CCC45C)C3(C)C)C2OC2OCC(O)C(O)C2O)C(O)C(O)C1O (centres undefined)
inactive: outcome (NIH3T3) inactive [at 9.27 µM] | activity change, negative = cytotoxicity (C33A) 25.5% [at 11.6 µM] | activity change, negative = cytotoxicity (CAOV3) 25.6% [at 11.6 µM] | activity change, negative = cytotoxicity (CASKI) 17.4% [at 11.6 µM] | activity change, negative = cytotoxicity (Es-2) -1.97% [at 11.6 µM] | activity change, negative = cytotoxicity (HeLa) -2.13% [at 11.6 µM] | activity change, negative = cytotoxicity (Hek293T) -1.86% [at 11.6 µM] | activity change, negative = cytotoxicity (JEG-3) 0.12% [at 11.6 µM] | activity change, negative = cytotoxicity (OV90) 1.31% [at 11.6 µM] | activity change, negative = cytotoxicity (PA-1) 8.55% [at 11.6 µM] | activity change, negative = cytotoxicity (SKOV3) 1.68% [at 11.6 µM] | activity change, negative = cytotoxicity (Tov-21-G) 7.57% [at 11.6 µM] | activity change, negative = cytotoxicity (Tov112D) 16.2% [at 11.6 µM]

CC[C@H](/C=C/[C@@H](C)[C@H]1CC[C@H]2[C@@H]3CC=C4C[C@@H](O)CC[C@]4(C)[C@H]3CC[C@]12C)C(C)C
inactive: outcome (NIH3T3) inactive [at 4.96 µM] | activity change, negative = cytotoxicity (C33A) 8.42% [at 6.55 µM] | activity change, negative = cytotoxicity (CAOV3) 7.88% [at 6.55 µM] | activity change, negative = cytotoxicity (CASKI) 17.1% [at 6.55 µM] | activity change, negative = cytotoxicity (Es-2) 0.911% [at 6.55 µM] | activity change, negative = cytotoxicity (HeLa) -1.7% [at 6.55 µM] | activity change, negative = cytotoxicity (Hek293T) 4.66% [at 6.55 µM] | activity change, negative = cytotoxicity (JEG-3) 3.22% [at 6.55 µM] | activity change, negative = cytotoxicity (OV90) 2.68% [at 6.55 µM] | activity change, negative = cytotoxicity (PA-1) 2.16% [at 6.55 µM] | activity change, negative = cytotoxicity (SKOV3) 8.88% [at 6.55 µM] | activity change, negative = cytotoxicity (Tov-21-G) 16.8% [at 6.55 µM] | activity change, negative = cytotoxicity (Tov112D) -1.77% [at 6.55 µM]

O=C(/C=C/c1ccc(O)cc1)OC[C@]12O[C@H]1[C@@H](O)[C@@H]1C=CO[C@@H](O[C@@H]3O[C@H](CO)[C@@H](O)[C@H](O)[C@H]3O)[C@@H]12
inactive: outcome (NIH3T3) inactive [at 17.4 µM] | Potency (C33A) | Potency (CAOV3) | Potency (CASKI) | Potency (Es-2) | Potency (HeLa) | Potency (Hek293T) | Potency (JEG-3) | Potency (OV90) | Potency (PA-1) | Potency (SKOV3) | Potency (Tov-21-G) | Potency (Tov112D)

O=C(CCCCc1ccc2ccccc2c1)C(F)(F)F
inactive: outcome (NIH3T3) inactive [at 92 µM] | Potency (C33A) | Potency (CAOV3) | Potency (CASKI) | Potency (Es-2) | Potency (HeLa) | Potency (Hek293T) | Potency (JEG-3) | Potency (OV90) | Potency (PA-1) | Potency (SKOV3) | Potency (Tov-21-G) | Potency (Tov112D)

NC1CCC(N[C@@H]2C[C@H]2c2ccccc2)CC1 (some centres undefined)
inactive: outcome (NIH3T3) | Potency (C33A) | Potency (CAOV3) | Potency (CASKI) | Potency (Es-2) | Potency (HeLa) | Potency (Hek293T) | Potency (JEG-3) | Potency (OV90) | Potency (PA-1) | Potency (SKOV3) | Potency (Tov-21-G) | Potency (Tov112D)

CC(=O)O[C@@H]1[C@@H](OC(=O)/C=C/c2ccccc2)[C@H](C)O[C@@H](O[C@H]2[C@@H]3C=CO[C@@H](O[C@@H]4O[C@H](CO)[C@@H](O)[C@H](O)[C@H]4O)[C@@H]3[C@@]3(CO)O[C@@H]23)[C@@H]1OC(C)=O
inactive: outcome (NIH3T3) inactive [at 17.4 µM] | Potency (C33A) | Potency (CAOV3) | Potency (CASKI) | Potency (Es-2) | Potency (HeLa) | Potency (Hek293T) | Potency (JEG-3) | Potency (OV90) | Potency (PA-1) | Potency (SKOV3) | Potency (Tov-21-G) | Potency (Tov112D)

CC(=O)N[C@H](Cc1ccc(O)cc1)C(=O)N[C@H](CCCN=C(N)N)C(=O)N[C@H](Cc1ccccc1)C(N)=O (Ac-[dY]-[dR]-[dF]-NH2)
inactive: outcome (NIH3T3) | Potency (C33A) | Potency (CAOV3) | Potency (CASKI) | Potency (Es-2) | Potency (HeLa) | Potency (Hek293T) | Potency (JEG-3) | Potency (OV90) | Potency (PA-1) | Potency (SKOV3) | Potency (Tov-21-G) | Potency (Tov112D)

Cc1ncc([N+](=O)[O-])n1CC(O)CN1CCOCC1 (centres undefined)
inactive: outcome (NIH3T3) | Potency (C33A) | Potency (CAOV3) | Potency (CASKI) | Potency (Es-2) | Potency (HeLa) | Potency (Hek293T) | Potency (JEG-3) | Potency (OV90) | Potency (PA-1) | Potency (SKOV3) | Potency (Tov-21-G) | Potency (Tov112D)

CC(C)C1=CC2=CCC3[C@](C)(CCC[C@@]3(C)C(=O)O)C2CC1=O (some centres undefined)
inactive: outcome (NIH3T3) | Potency (C33A) | Potency (CAOV3) | Potency (CASKI) | Potency (Es-2) | Potency (HeLa) | Potency (Hek293T) | Potency (JEG-3) | Potency (OV90) | Potency (PA-1) | Potency (SKOV3) | Potency (Tov-21-G) | Potency (Tov112D)
